Screening results: PubChem, National Center for Advancing Translational Sciences (NCATS)
Only some compounds are listed: those with a hit (about 0.96% of all), similar ones and a draw of the others.
TRPV1 ag: HTS Assay for Compounds that Act as Agonists of the Vanilloid Receptor 1; Transient receptor potential cation channel subfamily V member 1 (Homo sapiens), Q8NER1; TRPV1-expressing cells, Fluo-8 calcium influx, agonist mode; activation, % at 8.33 µM; actives 0.19% (n = 320,000); in the data active = activation above about 80%; inconclusive = between about 30% and that limit
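TRPV1-expressing cells were cultured overnight at 35.5C and loaded with Fluo-8 calcium dye for 40 to 90 min at room temperature. After a 10 s baseline, compound was added and calcium influx was read kinetically for 3 min (ex 480/em 520 nm).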
TRHR PAM: qHTS for Small Molecule Agonists and Allosteric Enhancers of Human TRH Receptor: Primary Screen for Enhancers | Thyrotropin-releasing hormone receptor (Homo sapiens), P34981 | TRHR cells, fluo-8 calcium fluorescence, EC20 TRH enhancement | enhancement, % at 2 µM | actives 0.66% (n = 360,000) | AID 493056, 2011; in the data active = enhancement above about 30%
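TRHR-expressing cells loaded with fluo-8 calcium dye were read kinetically (ex 480/em 530) during compound addition, then stimulated with an EC20 of TRH (10 nM final). Enhancement of the Gq-mediated intracellular calcium response was scored.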
TRPML1 agonist: qHTS for Agonists of the Human Mucolipin Transient Receptor Potential 1 (TRPML1); Mucolipin-1 (Homo sapiens), Q9GZU1; TRPML1-expressing cells, Ca2+ dye fluorescence, FDSS; activation, % (no concentration beside the values); actives 0.12% (n = 410,000); in the data active = activation above about 50%; inconclusive = mostly about 30% to 49%
Target sequence (Q9GZU1 whole entry, looked up): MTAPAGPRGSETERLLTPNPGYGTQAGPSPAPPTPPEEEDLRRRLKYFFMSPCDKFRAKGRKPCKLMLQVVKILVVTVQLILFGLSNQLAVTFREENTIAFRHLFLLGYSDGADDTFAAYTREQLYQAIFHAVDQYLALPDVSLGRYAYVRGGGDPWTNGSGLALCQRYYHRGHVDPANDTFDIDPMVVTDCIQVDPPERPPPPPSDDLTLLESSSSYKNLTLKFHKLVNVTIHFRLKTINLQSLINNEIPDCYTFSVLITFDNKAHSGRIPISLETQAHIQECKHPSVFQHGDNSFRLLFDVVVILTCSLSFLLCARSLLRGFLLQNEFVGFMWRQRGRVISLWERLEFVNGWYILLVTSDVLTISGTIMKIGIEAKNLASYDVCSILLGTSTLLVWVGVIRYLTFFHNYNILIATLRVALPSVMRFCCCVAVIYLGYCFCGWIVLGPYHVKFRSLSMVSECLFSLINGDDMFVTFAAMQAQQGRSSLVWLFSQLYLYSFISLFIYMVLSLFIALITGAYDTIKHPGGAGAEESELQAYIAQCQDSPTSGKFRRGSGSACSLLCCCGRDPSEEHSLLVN
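Calcium fluorescence on an FDSS kinetic reader gave the read-out. Tet-induced TRPML1-DL cells were plated overnight, dye-loaded (Ca8 with quencher, 45-90 min, room temperature, dark), then read 110 s after compound addition, and again 110 s after 4uM final 54-4 (EC80).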
TRPML1 blocker: qHTS for Inhibitors of the Human Mucolipin Transient Receptor Potential 1 (TRPML1) | Mucolipin-1 (Homo sapiens), Q9GZU1 | TRPML1-inducible cells, Ca2+ dye fluorescence, FDSS; hits give low values; inhibition of EC80 agonist-evoked calcium signal | activity change, negative = inhibition, % (test concentration not listed) | actives 0.02% (n = 390,000) | AID 624415, 2012; in the data active = activity change below about -50%; inconclusive = between about -30% and that limit;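 note: stimulus is agonist 54-4 at its EC80 concentration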
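Tet-induced TRPML1-DL cells loaded with Ca8 no-wash calcium dye were read kinetically on FDSS. Compound addition was followed by EC80 agonist 54-4 (4 uM final); inhibition was read over 110 s.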
TRPV1 PAM: HTS Assay for Compounds that Act as Potentiators of the Vanilloid Receptor 1; actives 0.02% (n = 320,000); Transient receptor potential cation channel subfamily V member 1 (Homo sapiens), Q8NER1; TRPV1-expressing cells, Fluo-8 calcium influx, capsaicin EC20 potentiation; potentiation, % at 8.33 µM; in the data active = potentiation above about 80%; inconclusive = between about 30% and that limit
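Cells expressing TRPV1 were dye-loaded with Fluo-8 and read kinetically: 10 s baseline, 3 min after compound (agonist portion), then 2 min after EC20 capsaicin (allosteric enhancer portion). Calcium-bound dye fluorescence at 480/520 nm.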
TRHR agonist: qHTS for Small Molecule Agonists and Allosteric Enhancers of Human TRH Receptor: Primary Screen for Agonists; AID 493084, 2011; Thyrotropin-releasing hormone receptor (Homo sapiens), P34981; activation, % at 2 µM; TRHR cells, calcium flux fluo-8, FDSS agonist mode; actives 0.18% (n = 360,000); in the data active = activation above about 30%
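TRHR-expressing cells, plated overnight in medium with 10% serum, were loaded with fluo-8 calcium dye at room temperature. After a 10 s baseline, library compound was pin-added and calcium release was recorded kinetically (ex 480/em 530) as agonist response.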
Numbers stand for hits; . = inactive; ? = inconclusive; / = not tested or not shown.

SMILES | TRPV1 ag | TRHR PAM | TRPML1 agonist | TRPML1 blocker | TRPV1 PAM | TRHR agonist
COc1ccc(C2C(C(=O)c3ccco3)=C(O)C(=O)N2c2nnc(C)s2)cc1 (stereo not given) | . | . | . | . | . | .
O=C(Nc1nc(-c2ccccc2)cs1)c1ccc(Br)o1 | 88 | . | . | . | . | .
CC(C)(C)c1csc(NC(=O)c2ccccc2O)n1 | . | . | . | . | . | .
CN1CCc2c(sc3c2C(=O)NC(c2ccccc2)N3)C1 (stereo not given) | . | . | . | . | . | .
Cc1cnc2ccc3ccccc3c2c1C | / | / | . | / | / | /
O=C1C=C(N(CCO)Cc2ccccc2)c2ccccc2C1=O | . | 39 | . | . | . | .
CC(=O)c1cc(-c2ccc(F)cc2)n(CCC(=O)Nc2cccnc2)c1C | 81 | . | . | . | . | .
Cc1ccc(N2CC(=O)N(NC(=O)c3sc4nc(C)cc(C)c4c3N)CC2=O)cc1 | . | 38 | . | . | . | .
COc1ccc(C#Cc2c[nH]c(=O)c3cncnc23)cc1OC | / | / | . | / | / | /
CC(C)(C)c1csc(NNC(=O)c2ccc(Br)cc2)n1 | 80 | . | . | . | . | .
O=C(N/N=C/c1ccc(Cl)cc1Cl)c1cccc(N2CCCC2=O)c1 | . | 30 | . | . | . | .
Cc1ccccc1CS(=O)(=O)CCC(=O)NCCCN1CCN(c2ccccc2F)CC1 | . | . | . | . | . | .
COc1cccc(/C=C/c2cnc3ccccc3n2)c1OC | / | / | . | / | / | /
O=C(CSc1nnc(NC(=O)c2cccc(F)c2)s1)NC1CC1 | . | . | . | . | . | .
COc1ccccc1NC(=O)C(=O)NCC(c1ccco1)N1CCc2ccccc21 (stereo not given) | . | 33 | . | . | . | .
COc1ccc(N2CCN(C(c3ccccc3OC)c3nnnn3C3CCCC3)CC2)cc1 (stereo not given) | . | . | 79 | ? | . | .
Cc1nnc(N2CCC(C(=O)NC3CCCCC3)CC2)c2nn(-c3ccccc3)c(C)c12 | / | . | . | -58 | / | .
COc1cc(OC)cc(C(=O)Nc2ccc(Nc3ccccc3)cc2)c1 | . | . | / | / | . | .
CC(OC(=O)c1c2c(nc3ccccc13)/C(=C\c1ccc3c(c1)OCO3)CCC2)C(=O)Nc1ccc(S(N)(=O)=O)cc1 (stereo not given) | ? | . | ? | . | . | 96
COC(=O)c1ccc(CNC(=O)COC(=O)CCC2CCCC2)cc1 | 84 | . | . | . | . | .
O=C(NCc1nc2ccccc2[nH]1)c1cccc(S(=O)(=O)N2CCOCC2)c1 | . | . | . | . | . | .
CC1(C)OC(=O)C2(Cc3c(F)cccc3N3CCCC32)C(=O)O1 (stereo not given) | . | . | . | . | . | .
c1ccc(-c2cc(-c3nnco3)c3ccccc3n2)nc1 | . | 34 | . | . | . | .
COc1cccc(N/C(N)=N/c2nc(C(F)(F)F)cc(C(F)(F)F)n2)c1 | . | . | . | . | ? | .
O=C(Nc1ccccc1)c1ccc(NC2CCCCC2)c(S(=O)(=O)N2CCOCC2)c1 | 86 | . | . | . | . | .
SMILES | TRPV1 ag | TRHR PAM | TRPML1 agonist | TRPML1 blocker | TRPV1 PAM | TRHR agonist
CC(C)(C)n1ncc2c(=O)n(Cc3ccc(Cl)c(F)c3)cnc21 | / | / | . | . | / | /
Cc1ccc(-c2cn3nc(N4CCCC(C(=O)NCc5ccccc5F)C4)sc3n2)cc1 (stereo not given) | / | 30 | . | . | / | .
Cc1cnc2c(C)cccc2c1/C=C/c1ccc(N(C)C)cc1 | / | / | . | / | / | /
COc1cccc(C2C=C(c3ccc(Br)s3)Nc3ncnn32)c1OC (stereo not given) | . | . | . | . | . | 33
CN1CCc2c(sc3c2C(=O)NC(c2ccc(OC(=O)c4ccc(Cl)cc4)cc2)N3)C1 (stereo not given) | / | . | . | . | / | 71
CN1CCC/C1=C/C=C1\SC(=S)NC1=O | . | . | 58 | . | . | 48
Cc1ccc(/C=C2\SC(N3CCCCC3)=NC2=O)cc1 | ? | . | . | . | . | .
COc1ccc2cc(-c3[nH]ncc3CN3CCCN(c4ccccc4)CC3)ccc2c1 | . | 31 | . | . | . | .
CC(C)OC(=O)c1ccc(COC(=O)c2cccc(-c3nnc(-c4ccccc4)o3)c2)cc1 | . | . | . | . | . | .
Cc1cc[n+](CC(=O)c2ccc(F)cc2)cc1 | / | / | . | / | / | /
CNC[C@H](O)c1ccc(O)c(O)c1 | . | . | . | . | . | .
O=C(CCCn1nnc2ccccc2c1=O)N[C@H](C(=O)O)c1ccccc1 | . | . | . | -54 | . | .
O=C(C[n+]1ccccc1)Nc1c(Cl)cc(Cl)cc1Cl | . | 39 | . | . | . | .
O=C(CCc1nc2ccccc2c(=O)[nH]1)Nc1ccc(N2CCCCC2)cc1 | . | . | . | . | . | .
CC(CCn1cccn1)NC(=O)c1cc(COc2ccc(F)cc2F)on1 (stereo not given) | . | 35 | . | . | . | .
O=C(Nc1ccc(Br)cc1)c1cc2ccccn2n1 | 85 | . | . | . | . | .
Cc1cnc(/C=C/c2ccc(N(C)C)cc2)cn1 | / | / | . | / | / | /
CC(C)(C)n1ncc2c(=O)n(Cc3c(Cl)cccc3Cl)cnc21 | / | / | . | . | / | /
COC(=O)c1ccc(C(=O)NC2CCCc3c2cnn3-c2ccc(C)c(C)c2)cc1 (stereo not given) | . | 35 | . | . | . | .
CCN(CC)c1nc(C=Cc2ccc(N(C)C)cc2)c2nccnc2n1 | / | / | 64 | . | / | /
Cc1cc(C(Br)(Br)Br)nc2ccccc12 | / | / | . | / | / | /
Cc1cc2c(s1)c1cnn(Cc3c(F)c(F)c(C(F)(F)F)c(F)c3F)c(=O)c1n2C | / | . | / | / | / | .
